Inconclusive results are not listed. Entries that show only a call come without a potency. Activity calls are given as the source filed them. The call rests on the fitted dose curve; in most records, active means well fitted inhibition curve with a large enough effect; inconclusive means small, poorly fitted or top-dose-only effect; inactive means no such curve, though single readings can be large or run the other way.
Target: Retinaldehyde dehydrogenase 3 (Homo sapiens) (UniProt P47895)
Assay: qHTS for Inhibitors of the Aldehyde Dehydrogenase Family (ALDH1A3) Primary screen (AID 2061315)
Conditions: ALDH inhibition qHTS; series mostly up to 56 µM

SMILES | Potency
[O-][n+]1onc(-c2ccccc2)c1CO | inactive
CC(=O)Nc1sc2c(c1-c1nc3ccccc3s1)CCN(Cc1ccccc1)C2 | inactive
O=C1c2ccccc2NC(c2ccc(-c3cccc(F)c3)o2)N1O (stereo not drawn) | inactive
Cc1ccsc1CN(C)c1ncnc2ccc(-c3ccoc3C)cc12 | inactive
CC(C)N1CCc2c(sc(NC(=O)Cc3ccccc3)c2-c2nc3ccccc3s2)C1 | inactive
COc1ccc(-c2no[n+]([O-])c2C#N)cc1 | inactive
O=C(CCC#CCSc1nnc(-c2cccc3ccccc23)o1)c1ccccc1 | inactive
CCN(CC)c1ccc(NC(=O)Nc2ccc(C(C)=O)cc2)cc1 | inactive
O=C(Nc1cccnc1)c1ccco1 | inactive
COc1ccc(C2=Nn3c(nnc3-c3ccccc3OC)SC2)c(OC)c1 | inactive
CC(C)N1CCc2c(sc(NC(=O)C3CC3)c2-c2nc3ccccc3s2)C1 | inactive
O=C1Nc2ccccc2/C1=C\c1ccc(O)c(Cl)c1 | inactive
COc1ccc(C2Nc3ccccc3C(=O)N2Cc2ccco2)cc1COc1ccccc1 (stereo not drawn) | inactive
O=C(OCC#CCSc1nnc(-c2cccc3ccccc23)o1)c1ccco1 | inactive
N#Cc1c(-c2cccc(Br)c2)no[n+]1[O-] | inactive
COc1cc(O)c(C(CC(=O)N2CCN(c3ccc(F)cc3)CC2)c2ccc3c(c2)OCO3)c(OC)c1 (stereo not drawn) | inactive
CC(=O)Nc1sc2c(c1-c1nc3ccccc3s1)CNCC2 | inactive
Oc1ccc(Nc2nc(-c3ccncc3)nc3ccccc23)cc1F | inactive
O=S1(=O)N=C(Sc2ccc3c(c2)OCCO3)c2ccccc21 | inactive
NC(=O)c1c(NC(=O)c2ccco2)sc2c1CCCC2 | inactive
CC(C)(C)OC(=O)N1CCN(c2ccc(NCc3ccc(-c4ccc(C#N)cc4)s3)cc2)CC1 | inactive
O=C1c2ccccc2NC(c2ccc(-c3cccs3)o2)N1O (stereo not drawn) | inactive
COc1ccc(N2CCN(S(=O)(=O)c3ccc4c(c3)CC(=O)N4)CC2)cc1 | inactive
CC(=O)N1CCN(c2nc(-c3ccc(Br)cc3)cs2)CC1 | inactive

Target: Aldehyde dehydrogenase 1A1 (Homo sapiens) (UniProt P00352)
Assay: qHTS for Inhibitors of the Aldehyde Dehydrogenase Family (ALDH1A1) Confirmatory screens (AID 2061316); further: nearly all actives have a fitted effect of over 65% in size; further: potency means the concentration at half of the fitted maximal effect
Conditions: ALDH inhibition qHTS; series mostly up to 47.3 µM

SMILES | Potency
O=C1c2ccccc2NC(c2ccc(-c3cccc(F)c3)o2)N1O (stereo not drawn) | 6.34 µM (active)
CC(C)N1CCc2c(sc(NC(=O)Cc3ccccc3)c2-c2nc3ccccc3s2)C1 | inactive
CC(C)c1ccc(NC(=O)N2CCN(c3ccc(Cl)c(Cl)c3)CC2)cc1 | inactive
O=C(Nc1cccnc1)c1ccco1 | 6.34 µM (active)
COc1ccc(C2=Nn3c(nnc3-c3ccccc3OC)SC2)c(OC)c1 | 14.2 µM (active)
CC(C)N1CCc2c(sc(NC(=O)C3CC3)c2-c2nc3ccccc3s2)C1 | 7.98 µM (active)
O=C(Nc1cccc(-c2ccc(N3CCOCC3)nn2)c1)Nc1cccc(C(F)(F)F)c1 | inactive
COc1ccc(-n2cc(C(=O)Nc3cc(F)ccc3F)c3ccccc3c2=O)cc1 | 11.5 µM (active)
O=C(OCC#CCSc1nnc(-c2cccc3ccccc23)o1)c1ccco1 | 6.34 µM (active)
N#Cc1c(-c2cccc(Br)c2)no[n+]1[O-] | 12.7 µM (active)
CC(=O)Nc1sc2c(c1-c1nc3ccccc3s1)CNCC2 | 8.96 µM (active)
NC(=O)c1c(NC(=O)c2ccco2)sc2c1CCCC2 | 3.57 µM (active)
CC(C)(C)OC(=O)N1CCN(c2ccc(NCc3ccc(-c4ccc(C#N)cc4)s3)cc2)CC1 | 12.7 µM (active)
CC(C)NC(=O)c1nc(-c2cccnc2)c2cnccn12 | inactive
O=C1c2ccccc2NC(c2ccc(-c3cccs3)o2)N1O (stereo not drawn) | 6.34 µM (active)
COc1ccc(N2CCN(S(=O)(=O)c3ccc4c(c3)CC(=O)N4)CC2)cc1 | 5.17 µM (active)
CC(=O)N1CCN(c2nc(-c3ccc(Br)cc3)cs2)CC1 | inactive
Brc1ccc(-c2ccc(C3Nc4cccc5cccc(c45)N3)o2)cc1 | 10.1 µM (active)
CCN1c2cc(C(=O)Nc3ccc(C#N)cc3)ccc2C(=O)N2CCCCCC21 (stereo not drawn) | 6.47 µM (active)
